DYRK1A inh – blocks rat Dyrk1A kinase activity; ADP-Glo luminescence, NFATc1 peptide; inhibition, % at 12.5 µM; 310,000 tested, 0.43% active; AID 504441; in the data active = inhibition above about 50%
CDK5 p35 inh – CDK5/p35 (human) kinase inhibition | Q00535+Q15078 | inhibition, % at 10 µM | Recombinant CDK5/p35, ADP-Glo luminescence, 60 min | 330,000 tested, 0.01% active;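 active = highest replicate inhibition of at least 50% and at least 75% of replicates reaching 50%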
Rtt109 Vps75 – blocks Candida albicans Rtt109/Vps75 acetyltransferase activity. AID 540336. purified Rtt109/Vps75, ThioGlo CoA-SH fluorescence, 4 h. inhibition, % at 34.9 µM. 330,000 tested, 0.16% active. Q5AAJ8;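 active = inhibition of at least 50% in every replicate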
esBAF inh – inhibitors of esBAF chromatin remodeling in mouse ES cells; reporter increase, % at 12.5 µM; Bmi1-luciferase knock-in reporter, 24 h; 100% = twice the neutral-well signal; 350,000 tested, 2% active; in the data active = activation above about 40%;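 note: a rise in the Bmi1 reporter signal indicates esBAF inhibition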
SMARCA2 activ – activators of SMARCA2 function. MG213 cells, MMTV-luciferase reporter, dexamethasone, overnight. activation, % at 9.1 µM. 370,000 tested, 1% active. AID 652017; in the data active = activation above about 7.8%
dFosB act – activators of mouse delta FosB homodimer; purified delta FosB, TAMRA-CDK5 oligo fluorescence polarization; percent of positive-control signal above neutral wells; activation, % at 25 µM; 340,000 tested, 0.99% active; AID 493131;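 active = mean activation above about 17%, with every replicate also reaching it, limit read from the data, passing the limit was not always enough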
Target sequence (P13346 whole entry, looked up): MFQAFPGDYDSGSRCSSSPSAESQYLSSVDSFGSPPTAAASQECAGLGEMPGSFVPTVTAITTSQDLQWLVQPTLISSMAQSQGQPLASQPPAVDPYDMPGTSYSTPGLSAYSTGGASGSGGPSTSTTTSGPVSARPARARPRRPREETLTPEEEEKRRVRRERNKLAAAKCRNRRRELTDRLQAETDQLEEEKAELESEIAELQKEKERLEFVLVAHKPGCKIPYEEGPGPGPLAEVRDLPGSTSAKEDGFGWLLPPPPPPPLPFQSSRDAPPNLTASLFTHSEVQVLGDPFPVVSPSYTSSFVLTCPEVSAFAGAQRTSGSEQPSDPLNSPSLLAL
Large screens that a line does not name were inactive. Shown are actives, neighbours in structure and some others; about 3.2% of the full set was active somewhere.

COc1ccc2c(c1)CCc1cnc(N)nc1-2	none (no result: DYRK1A inh)
Cc1cccc(C(=O)N2CCCC(c3nc(-c4ccc(C)o4)no3)C2)c1 (stereo unspecified)	esBAF inh 51
CCCc1cc(C(=O)NCc2cccs2)no1	esBAF inh 54.3
Cc1cc(C)cc(N2Cc3ccccc3C2)c1	none
Cc1cc(-c2ccccc2)n(-c2ccccc2)n1	esBAF inh 51.3
CCOC(=O)Cc1csc(NC(=O)c2cccs2)n1	esBAF inh 63.5
N#CCOc1ccccc1CNC[C@H]1O[C@@H](n2cnc(C(N)=O)n2)[C@H](O)[C@@H]1O	none
O=c1c2ccccc2nc(/C=C/c2ccc(Br)cc2)n1CCO	none (no result: DYRK1A inh, CDK5 p35 inh, Rtt109 Vps75, esBAF inh, dFosB act)
COc1ccc(/C(N)=N/OC(=O)c2ccc(Br)o2)cc1	esBAF inh 58
Cc1ccc2oc(=O)c3cnn(CC(=O)NC4CCC(C)CC4)c3c2c1 (stereo unspecified)	none
CCCCNC(=O)C1CC(c2cccc([N+](=O)[O-])c2)=NO1 (stereo unspecified)	esBAF inh 89.8
Brc1ccc(-c2nc(N/N=C/c3cccnc3)c3ccccc3n2)cc1	dFosB act inconclusive (no result: esBAF inh)
CC(c1ccccc1)n1c(N2CCNCC2)nc2c1c(=O)[nH]c(=O)n2C (stereo unspecified)	Rtt109 Vps75 64.9
O=C(/C=C/Nc1cccc(F)c1)c1ccco1	esBAF inh 44.5
Cc1ccccc1OCC1Cc2c(nc(N)c(C#N)c2N)O1 (stereo unspecified)	esBAF inh 49
C[C@@H]1CCCCO[C@H](CN(C)C)[C@@H](C)CN([C@@H](C)CO)C(=O)c2cc(NS(=O)(=O)c3ccccc3)ccc2O1	none (no result: DYRK1A inh, CDK5 p35 inh, Rtt109 Vps75, SMARCA2 activ, dFosB act)
CC(=O)N(C)C[C@@H]1Oc2cc(C3=CCCC3)ccc2S(=O)(=O)N([C@@H](C)CO)C[C@H]1C	none (no result: DYRK1A inh, CDK5 p35 inh, Rtt109 Vps75, SMARCA2 activ, dFosB act)
Cc1cc(=O)oc2cc(NC(=O)c3cc4ccccc4o3)ccc12	none (no result: DYRK1A inh, CDK5 p35 inh, Rtt109 Vps75, esBAF inh, dFosB act)
C[C@H]1CCCCO[C@H](CN(C)S(=O)(=O)c2ccc(F)cc2)[C@@H](C)CN([C@@H](C)CO)C(=O)c2cc(NC(=O)Nc3ccc(C(F)(F)F)cc3)ccc2O1	none (no result: DYRK1A inh, CDK5 p35 inh, Rtt109 Vps75, SMARCA2 activ, dFosB act)
COc1ccc2c3n([n+]([O-])c2c1)CCN=C3c1ccc(Cl)cc1	esBAF inh 41.5
CNc1cccc(-c2cccc(O)c2)n1	esBAF inh 53.5 (no result: DYRK1A inh, CDK5 p35 inh, Rtt109 Vps75, dFosB act)
Cc1ccc(-n2ncc3c(NCc4ccccn4)ncnc32)c(C)c1	none
COc1ccc(C(=O)OCc2cc(=O)oc3cc(C)ccc23)cc1S(=O)(=O)N1CCOCC1	none (no result: DYRK1A inh, CDK5 p35 inh, Rtt109 Vps75, dFosB act)
N#C/C(=C\c1ccc(O)cc1)C(=O)NCc1cccc(Cl)c1	DYRK1A inh 51.0
S=C(Nc1ccccc1Cl)N1CCC(c2ccccc2)C1 (stereo unspecified)	none (no result: esBAF inh)
COc1ccccc1CNC(=O)C[C@@H]1C[C@@H]2c3cc(N(C)C)ccc3O[C@@H]2[C@H](CO)O1	none (no result: DYRK1A inh, CDK5 p35 inh, Rtt109 Vps75, SMARCA2 activ, dFosB act)
Cc1cc(=O)oc2cc(NC(=O)c3ccccc3OC(F)F)ccc12	esBAF inh 53
NC(=S)N=Nc1ccc(NN=C(N)N)cc1	Rtt109 Vps75 inconclusive, dFosB act 29
COc1cccc(-c2ccc3nccn3c2)c1	esBAF inh 49.4 (no result: DYRK1A inh, CDK5 p35 inh, Rtt109 Vps75, dFosB act)
COc1ccc(-c2noc(CSc3ccccc3)n2)cc1OC	esBAF inh 52
O=C(Nc1ccc2ccccc2c1)c1cccc([N+](=O)[O-])c1	esBAF inh 86
Cc1noc(C)c1-c1ccc(C(=O)NCC2CC2)c2occc12	none (no result: DYRK1A inh, CDK5 p35 inh, Rtt109 Vps75, dFosB act)
CN(C)c1ccc(NC(=O)c2ccc3nsnc3c2)cc1	none
C[C@H]1CN([C@@H](C)CO)C(=O)Cc2cc(NS(=O)(=O)c3cccs3)ccc2O[C@@H]1CN(C)Cc1ccc2c(c1)OCO2	none (no result: DYRK1A inh, CDK5 p35 inh, Rtt109 Vps75, SMARCA2 activ, dFosB act)
CCN1[C@H](C(=O)NCCc2cn(C)cn2)[C@@H](CO)[C@@H]2Cn3c(ccc(-c4cccnc4)c3=O)[C@@H]21	none (no result: DYRK1A inh, CDK5 p35 inh, Rtt109 Vps75, SMARCA2 activ, dFosB act)
O=C(Nc1ccc(F)cc1F)N1CCCC(c2nc(-c3ccc(F)cc3)no2)C1 (stereo unspecified)	Rtt109 Vps75 64 (no result: esBAF inh)
CCC(=O)N[C@H]1C=C[C@@H](CC(=O)OC)O[C@@H]1CO	none (no result: DYRK1A inh, CDK5 p35 inh, Rtt109 Vps75, SMARCA2 activ, dFosB act)
